Cruzain Triton: cruzain (T. cruzi) inhibition with detergent | purified cruzain, Z-FR-AMC fluorescence, 0.01% Triton | Potency, µM, without a hit: max response, negative = inhibition, hits mostly inhibitors | 200,000 compounds, 0.43% hits | AID 1478;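 note: plate controls were neutral wells for no effect and buffer without enzyme for full effect; nearly all actives have a fitted effect of over 40% in size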
Target sequence (P25779 123-467 limits assumed): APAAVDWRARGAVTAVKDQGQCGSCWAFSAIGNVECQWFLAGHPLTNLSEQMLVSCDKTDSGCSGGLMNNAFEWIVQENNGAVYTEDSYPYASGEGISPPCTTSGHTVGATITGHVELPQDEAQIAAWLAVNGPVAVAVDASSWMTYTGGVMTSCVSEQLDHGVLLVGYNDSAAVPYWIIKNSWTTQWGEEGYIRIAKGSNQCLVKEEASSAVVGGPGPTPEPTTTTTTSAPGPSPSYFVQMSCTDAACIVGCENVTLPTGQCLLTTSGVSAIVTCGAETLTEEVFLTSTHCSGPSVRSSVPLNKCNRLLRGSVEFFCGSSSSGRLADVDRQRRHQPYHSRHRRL
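In this qHTS format, compounds are incubated with 1.5 nM cruzain for 15 min at room temperature before 2 uM Z-FR-AMC is added. Release of AMC is followed at 360/450 nm, and progress is taken as the 60 s fluorescence difference.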
Cruzain noTriton: blocks cruzain activity in detergent-free assay. purified cruzain, Z-FR-AMC fluorescence, no detergent. Potency, µM, for the others: max response, negative = inhibition, most hits filed as inhibitors. 200,000 compounds, 2.3% hits. AID 1476;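 note: plate controls were enzyme without inhibitor for no effect and buffer without enzyme for full effect; nearly all actives have a fitted effect of over 40% in size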
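Purified cruzain at 1.5 nM, pre-incubated 15 min with compound at room temperature in 100 mM sodium acetate pH 5.5, 5 mM DTT, 0.00005% Triton X-100. Reaction started with 2 uM Z-FR-AMC; AMC fluorescence increase over 60 s gives rate.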
* marks the source's active call; other numbers are inactive results; ? = inconclusive. Most compounds without a hit are left out; they make up all but 2.5% or so of the library. Calls come from the whole dose curve; as a rule, active = well fitted curve in the direction sought with a large enough effect; inconclusive = small, poorly fitted or top-dose-only effect, or another doubt; inactive = no such curve, though single readings can be large; an effect the other way counts as inactive or inconclusive. Potency is the fitted concentration of half-maximal effect.

SMILES	Cruzain Triton	Cruzain noTriton
COc1ccc(-c2csc3nc(-c4cccnc4)nc(N4CCC(C(N)=O)CC4)c23)cc1OC	25µM*	?
CCOC(=O)C1=C(N)n2c(s/c(=C\c3cccs3)c2=O)=C(C(=O)OCC)C1c1cccs1 (stereo unspecified)	-4%	2µM*
CC(C)NCc1c(O)c(Br)cc2oc3c(c12)CCCC3	0%	13µM*
C[C@@H]1CC[C@@]2(OC1)OC1CC3C4CC=C5CC(O)CCC5(C)C4CCC3(C)C1[C@@H]2C (stereo partly specified)	0%	2%
COc1ccccc1C(=O)Nc1ccc2nc(N3CCC(C)CC3)cc(C)c2c1	-25%	-8%
CCOc1ccc(CNC(=S)N/N=C/c2cccnc2)cc1	-6%	-1%
CCc1ccccc1NC(=O)c1ccc2c(O)c(S(=O)(=O)c3ccccc3)c(=O)[nH]c2c1	1%	7%
CCOc1ccc(S(=O)(=O)Nc2ccc3c(c2)c(C(C)=O)c(C)n3S(=O)(=O)c2ccc(OCC)cc2)cc1	0%	?
Cc1ccc(-n2c(SCC(=O)NCc3ccccc3)nc3n[nH]c(C)c3c2=N)cc1Cl	-1%	4%
COC(=O)C1=COC(O[C@H]2OC(CO)[C@H](O)C(O)C2O)[C@H]2C1C(=O)C[C@@H]2C (stereo partly specified)	2%	-11%
O=C(CSc1nc(=O)[nH]c2c1CCCC2)NCc1ccccc1Cl	2%	-2%
CN1CCN(C(=O)c2ccc3c(c2)N(Cc2ccc(Cl)cc2)C(=O)c2ccccc2S3(=O)=O)CC1	-2%	-3%
CCOC(=O)c1ccccc1NC(=O)N1CCCN(S(=O)(=O)c2ccc3c(ccn3CC)c2)CC1	-9%	20%
CCN1C(=O)c2ccccc2S(=O)(=O)c2ccc(C(=O)NCc3ccc(C)cc3)cc21	-2%	5%
CCOC(=O)N1CCN(Cc2nc3cc(NC(=O)c4ccccc4Cl)ccc3n2C(C)C)CC1	-5%	21%
COc1ccc(-c2cc(=O)oc3cc(OCC(C)=O)ccc23)cc1	-5%	-7%
Cc1ccc(/C=C(\C#N)C(=O)Nc2ccc(Br)cc2)o1	0%	-13%
COc1ccc(-c2noc(-c3cccc(OC)c3OC)n2)cc1	-8%	11%
Cn1cc(SCC(=O)Nc2ccc3c(c2)OCO3)c2ccccc21	-6%	-17%
CCn1c2ccccc2c2cc(NC(=O)c3ccc(Br)o3)ccc21	13µM*	107%
Cc1cc(-c2ccc(S(=O)(=O)Nc3cccc(C)c3C)s2)on1	-10%	-3%
COc1cc(/C=C/c2nc(C#N)c(NC(C)c3ccccc3)o2)cc(OC)c1OC (stereo unspecified)	7%	?
Cc1ccc(N(CC(=O)N/N=C/c2cc(C)n(-c3ccccc3)c2C)S(C)(=O)=O)c(C)c1	-3%	-3%
COc1cc(OC)c2c(-c3cccc(-c4ccc(CO)cc4)c3)cc(=O)oc2c1	-1%	3%
Clc1cccc(-c2csc(-c3nc(-c4ccc(Br)s4)cs3)n2)c1	-2%	12%
SMILES	Cruzain Triton	Cruzain noTriton
CCn1c(=N)c(C(=O)NC2CCCCC2)cc2c(=O)n3cc(C)ccc3nc21	-3%	22%
COc1ccc(CN(Cc2ccco2)c2cnc(S(C)(=O)=O)nc2C(=O)Nc2ccc(C)c(Cl)c2)cc1	-2%	7.9µM*
Cc1c(Cl)ccc2sc(NC(=O)CN3C(=O)c4ccccc4C3=O)nc12	0%	10µM*
CCc1ccc2nc3sc(C(=O)N4CCc5ccccc54)c(N)c3cc2c1	-3%	25µM*
CCCCc1ccc(NC(=O)COc2cccc3c(=O)n(C)ccc23)cc1	-2%	20µM*
COc1cccc([C@@H]2Oc3ccc(OC)cc3C[C@H]2O)c1	-1%	-4%
Cc1cc(OCC(=O)NCCc2nc3ccccc3[nH]2)cc(C)c1Cl	8.9µM*	4%
C=CCn1c(=O)c2ccccc2n2c(SCC(=O)c3ccccc3)nnc12	-1%	16µM*
CCOC(=O)C1=C(C)N=C2c3ccccc3C(=O)C2C1c1ccc(Cl)cc1 (stereo unspecified)	-5%	-7%
CN(C)c1ccc(C(=O)c2ccc(N(C)C)cc2)cc1	-10%	-15%
CCCNS(=O)(=O)c1cc(-c2nnc3c4ccccc4c(C)nn23)ccc1OC	-1%	2%
CCCCOP(=O)(OCCCC)C(Nc1ccccc1)c1ccc2c(c1)OCO2 (stereo unspecified)	-12%	6%
Cc1ccc(-n2nc(CO)c(C(=O)NCCCc3ccccc3)n2)cc1	-6%	4%
Cc1ccc(S(=O)(=O)Nc2cccc3cccnc23)cc1	0%	13%
Cc1ccc2nc(NC(=O)c3ccc(S(=O)(=O)N4CCC(C)CC4)cc3)sc2c1	3%	-11%
CC(C)CNC(=O)c1cc(-c2ccc(Cl)c(Cl)c2)on1	8%	13µM*
CCc1ccc(C2Sc3ccccc3NC3=C2C(=O)c2ccccc23)cc1 (stereo unspecified)	-8%	?
O=C(CSc1nc2c([nH]c3ccccc32)c(=O)n1-c1ccccc1)Nc1ccc2c(c1)OCO2	-2%	?
Cc1c(C(=O)NCc2ccccc2Cl)sc2nc3n(c(=O)c12)CCCCC3	-5%	-24%
O=C1C(C=NCc2ccncc2)=C(O)c2ccccc21	-3%	1%
CCOC(=O)c1ccc2c(c1)N(CC(=O)N(C)c1ccccc1)C(=O)c1ccccc1S2	-8%	?
O=C(CS(=O)(=O)c1ccc(Cl)cc1)Nc1nc2ccc(Br)cc2s1	-3%	7.9µM*
O=C(N/N=C/c1ccc2ccccc2c1)c1ccc(COc2ccc3c(c2)CCC3)o1	-11%	20µM*
O=[N+]([O-])c1ccc(N/N=C/c2cn(Cc3ccc(F)cc3)c3ccccc23)nc1	-9%	7.9µM*
Cc1ccc(-n2c(=O)c3sc4ccccc4c3n(CC(=O)NC3CCCC3)c2=O)cc1C	0%	-1%
SMILES	Cruzain Triton	Cruzain noTriton
Cc1sc(N/N=C/c2cccnc2)nc1-c1ccc(Cl)cc1	-7%	16µM*
COc1ccccc1Nc1sc(C(=O)c2ccc(F)cc2)c(N)c1S(=O)(=O)c1ccc(C)cc1	-2%	7.9µM*
Cc1cccc(Nc2nc(N)c([N+](=O)[O-])c(N3CCC(C)CC3)n2)c1	-8%	3%
CCOc1ccccc1NC(=O)C1CCN(S(=O)(=O)c2c(C)noc2/C=C/c2ccc(C)cc2)CC1	-2%	-8%
O=C(COc1ccc2c(C(F)(F)F)cc(=O)oc2c1)NCc1cccs1	-1%	-15%
O=C(CSc1nc2c(sc3ccccc32)c(=O)n1-c1ccccc1)NCc1ccco1	-14%	?
COc1ccc(CNC(=O)c2oc3c(c2C)-c2nn(Cc4ccccc4Cl)cc2CC3)cc1	-2%	5%
COc1ccc(-c2cc(-c3ccccc3)nc(SCC(=O)Nc3nccs3)c2C#N)cc1	-8%	7.9µM*
c1ccc(CCNc2nc3ccccc3n3nnnc23)cc1	3%	13µM*
CCOc1ccc(C(=O)Oc2c(Sc3ccccc3)c(C)nn2C(C)(C)C)cc1OCC	-5%	10%
COc1cccc(-c2cc(N(C)Cc3ccco3)ncn2)c1	-1%	-7%
